KB-V1 cytotox: qHTS assay for MDR1-selective chemotherapeutics: Primary screen using the drug-selected MDR subline cells KB-V1; KB-V1 MDR cells viability, CellTiter-Glo, 72 h; Potency, µM (top dose mostly 46.1 µM), hits mostly cytotoxic; actives 3.4% (n = 400,000); further: nearly all actives have a fitted effect of over 60% in size
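KB-V1 MDR subline cells in DMEM (phenol-red free, 10% FBS) exposed to compounds in qHTS concentration series for 72 h at 37 degrees C. Viability read by CellTiter-Glo luminescence; concentration-effect curves fitted after normalization and correction.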
TGFb SMAD3 inh: qHTS for Inhibitors of TGF-b; actives 1.2% (n = 410,000); AID 588855, 2011; HepG2 CAGA-GFP TGF-b/SMAD3 reporter, GFP fluorescence, 18 h; TGF-beta stimulated, 500 pg/mL final; Potency, µM (top dose mostly 46.1 µM), usual class: inhibitors; further: nearly all actives have a fitted effect of over 65% in size
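HEPG2 CAGA-GFP reporter cells (1000/well, DMEM with 1% FBS) received compounds, then recombinant TGF-beta at 500 pg/mL final for 18 hours at 37 degrees C. Per-cell GFP summed per well was normalised to unstimulated and stimulated DMSO controls before curve fitting.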
KB-3-1 tox: qHTS assay for MDR1-selective chemotherapeutics: Primary screen using the parental adenocarcinoma cell KB-3-1; Potency, µM (highest dose often 46.1 µM), actives largely listed as cytotoxic; actives 1.4% (n = 400,000); KB-3-1 viability, CellTiter-Glo ATP luminescence, 72 h; AID 1347075, 2019; further: nearly all actives have a fitted effect of over 60% in size
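KB-3-1 cells, DMEM (no phenol red) + 10% FBS; compound by pin transfer, 72 h, 37 °C. Readout: CellTiter-Glo luminescence after 10 min. Data normalized, curve-fitted.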
HepG2 viability: qHTS for Inhibitors of TGF-b: Cytotox Counterscreen; HepG2 CAGA-GFP viability, ATP luminescence, 18 h; Potency, µM (highest dose often 46.1 µM), usual class: cytotoxic; actives 0.76% (n = 410,000)
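CellTiter-Glo luminescence gave cytotoxicity after 18 hours at 37 degrees C. The cells were HepG2 CAGA-GFP in 1% FBS DMEM, stimulated with 500 pg/mL TGF-beta after compound addition. %Activity was normalised to no-cell wells (complete cell-killing) and DMSO (no toxicity), and curves were fitted and classified.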
ATXN2 expr inh: Primary qHTS for Inhibitors of ATXN expression; HEK-293 ATXN2-luciferase reporter, luminescence, 24 h; actives 0.72% (n = 360,000); Potency, µM (highest dose often 57 µM), actives largely listed as inhibitors; AID 1745845, 2022; further: nearly all actives have a fitted effect of over 55% in size
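qHTS (up to 57 uM final) was run with 24 h compound exposure of reporter cells at 37 °C. Each well was multiplexed: SteadyGlo luminescence measured ATXN2-luciferase expression after a fluorogenic Gly-Phe-AFC viability readout (25 uM final).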
ATXN viability: Viability Counterscreen for Primary qHTS for Inhibitors of ATXN expression. actives 0.49% (n = 400,000). S2 cells (HEK-293 line with an ATXN2-luciferase reporter) viability, CellTiter-Fluor protease fluorescence, 24 h. Potency, µM (series often up to 56.7 µM), most hits filed as cytotoxic; further: nearly all actives have a fitted effect of over 40% in size
A number is an active result; – = inactive; ? = inconclusive; · = not tested or not shown; ! = not confirmed by another sample. In the library only some 5.9% were active in any assay of this set; here they are far more common. The call rests on the fitted dose curve; in most records, active means well fitted curve in the direction sought with a large enough effect; inconclusive means small, poorly fitted or top-dose-only effect, or another doubt; inactive means no such curve, though single readings can be large; an effect the other way counts as inactive or inconclusive.

SMILES	KB-V1 cytotox	TGFb SMAD3 inh	KB-3-1 tox	HepG2 viability	ATXN2 expr inh	ATXN viability
Cc1nc2c3ccccc3nc(SCC(=O)c3ccc(Cl)cc3)n2n1	10µM	–	–	–	–	–
COc1cc(C2c3c(-c4cc(C)cc(C)c4O)n[nH]c3C(=O)N2CCCO)cc(OC)c1OC (stereo not given)	–	–	–	–	–	–
CCOC(=O)C1CCCN(C(=O)Cc2ccc(OC)c(OC)c2)C1 (stereo not given)	–	–	–	–	–	–
CCCCN1C2=NCCCN2c2ccccc21	–	–	–	–	–	–
CC(=O)c1cccc(N2C(=O)C3C4CCC(C4=C(C)C)C3C2=O)c1 (stereo not given)	18µM	–	–	–	–	–
O=C(NCc1cccnc1)/C(=C\c1ccc(-c2cccc(Cl)c2)o1)S(=O)(=O)c1ccccc1	4.11µM	15.8µM	?	–	25.1µM	·
Cc1cc(C)cc(NS(=O)(=O)c2ccc3[nH]cc(C(=O)NCc4ccccc4Cl)c(=O)c3c2)c1	–	12.6µM	?	–	–	?
COC(=O)C1=C[C@@H](C(=O)OC)[C@H]2C3=C(C(=O)[C@@]2(C)NC(=O)c2ccccc2)[C@H](C)C(C(=O)OC)=C(C(=O)OC)[C@@H]3C1	·	–	·	–	·	·
Cc1ccc(CSc2nc(=O)c3c(n2C)NC(=O)CC3c2ccc(OC(C)C)cc2)cc1 (stereo not given)	–	–	–	–	–	?
Cc1ccc2[nH]c(=O)c(C3C(C#N)=C(N)Oc4c3ccc3cccnc43)cc2c1 (stereo not given)	2.6µM	10µM	16µM	–	?	·
COc1cc(C)c(NC(C)C(=O)c2c(C)[nH]c3ccccc23)cc1OC (stereo not given)	–	–	–	–	·	·
CN(C)S(=O)(=O)c1cccc(NC(=O)c2cc(-c3cccs3)nn2-c2ccccc2)c1	5.8µM	–	–	–	–	–
CCN(CC)c1ccc(C(=O)NNC(=O)CCNC(=O)c2ccccc2)cc1	–	–	–	–	–	–
Oc1c(N=NC(=S)Nc2ccccc2F)c2ccccc2n1Cc1ccccc1Cl	–	–	4.1µM	–	–	?
COc1ccc(-c2ccc(SCC(=O)c3cccs3)nn2)cc1	16µM	–	?	–	–	–
COc1cc(/C=N/N2CCOCC2)ccc1OCc1ccc(Cl)cc1	–	–	–	–	–	–
COc1ccc(-c2cn3ccccc3n2)cc1	?	–	?	–	·	–
O=C1CC(N(CCc2ccccc2)C(=S)Nc2ccccc2)C(=O)N1c1ccc(Br)cc1 (stereo not given)	?	?	?	2.2µM	?	?
CCCN(CC(=O)Nc1ccccc1OC)C(=O)c1ccc2[nH]c3c(c2c1)CC(C)CC3 (stereo not given)	16.4µM	?	?	–	?	?
CCOC(=O)c1ccc(NC(=O)Nc2c[nH]c(=O)[nH]c2=O)cc1	–	–	–	3.16µM	–	–
COc1ccc(F)c(CN2CCOc3ccc(CN4CCC(O)(c5cccnc5)CC4)cc3C2)c1	·	·	·	·	·	–
CN(C)c1cccc(-c2nc(N3CCC(C(N)=O)CC3)ncc2F)c1	–	·	–	·	·	·
COCc1c(C#N)c(NCCc2ccccc2)nc(C)c1[N+](=O)[O-]	–	–	?	–	–	–
Cc1ccc(C2=NN(C(=O)CCC(=O)O)C(c3cccs3)C2)cc1 (stereo not given)	–	–	–	–	–	–
COc1cccc(CNC(=O)c2ccc3c(c2)nc2n3CCC(C)C2)c1OC (stereo not given)	·	–	·	–	·	·
SMILES	KB-V1 cytotox	TGFb SMAD3 inh	KB-3-1 tox	HepG2 viability	ATXN2 expr inh	ATXN viability
COc1cccc(C(=O)Nc2cccc3ccccc23)c1	–	–	–	–	–	?
CC(Oc1ccc(Cl)cc1)C(=O)NCCN1C(=O)S/C(=C\c2cccnc2)C1=O (stereo not given)	?	–	–	–	?	?
CCCCOC(=O)Nc1ccc(S(=O)(=O)Nc2nc(C)cc(C)n2)cc1	–	–	–	–	–	–
COc1ccccc1Nc1nc(N)nc(CSc2nc(C)cc(C)n2)n1	13µM	–	?	–	–	–
CCOc1ccc(CCN2C(=O)C(=O)N([C@@H](CC(C)C)CN3CCC[C@@H]3CN3C(=O)C(=O)NC[C@@H]3CC(C)C)C[C@@H]2Cc2ccccc2)cc1	–	20µM	–	–	?	·
COc1cccc(Sc2ccccc2/C=N/NC(N)=O)c1	?	–	2.9µM	–	–	?
CCOC(=O)c1sc2nc(CSc3ccccc3)nc(N3CCCN(C)CC3)c2c1C	–	–	–	–	·	35µM
CCn1c(=O)c2cc(C(=O)NCCCN(C)Cc3ccccc3)sc2c2ccccc21	–	?	?	–	?	31.6µM
Cc1c(OCC(=O)N(C)c2ccccc2)ccc2c3c(c(=O)oc12)CCC3	9.2µM	–	–	–	–	–
CCCCC(=O)c1c(O)c2ccccc2oc1=O	?	–	?	–	–	–
C/C(=N\NC(=O)CCc1ccccc1)C1C(=O)c2ccccc2C1=O	9.2µM	?	?	–	?	?
COc1ccc(/C=N\NC(=O)c2sccc2C)cc1Cn1nc(C)cc1C	6.51µM	–	?	–	–	–
Cc1cccc(CN2C[C@H](Sc3ccccn3)C[C@H]2C(=O)Nc2ccc3sc(C)nc3c2)c1	·	·	·	·	·	–
Cn1c(SCC(=O)Nc2nc3ccccc3s2)nnc1-c1ccccc1	–	?	–	–	–	–
COC(=O)COc1ccc(-c2nnc(Nc3ccc(O)cc3)c3ccccc23)cc1	–	?	?	11µM	?	?
O=C(CN1CCN(Cc2cccc(C(F)(F)F)c2)CC1)NCC(=O)Nc1ccc(F)c(F)c1F	23.1µM	–	–	–	–	–
CN(C)CCOc1ccccc1Cc1ccccc1 (tested in a mixture with another compound)	·	·	·	·	·	–
Clc1ccc(-n2cccc2CN2CCOc3ccc(CN4CCOCC4)cc3C2)nc1	·	·	·	·	·	–
COc1ccccc1NC(=O)N(CCN1CCOCC1)Cc1cc2cc(C)cc(C)c2[nH]c1=O	–	–	–	–	–	–
O=C(Cc1ccccc1)Nc1cc(Cl)ccc1Sc1ccccc1	18µM	?	–	–	–	–
COc1cc(/C=C(/C#N)c2ccccc2)ccc1Oc1ccc([N+](=O)[O-])cn1	18.4µM	–	–	–	–	–
COc1ccc(C(CC(=O)O)NS(=O)(=O)c2ccc(C)cc2)cc1 (stereo not given)	–	–	–	–	–	–
